Drawing on ChEMBL document CHEMBL3433997, “St. Jude Leishmania screening dataset” (2016), this text covers inhibition for 37 compounds.

What all share (assay type): functional
In assay [1] the target is Solute carrier family 2, facilitated glucose transporter member 1 (Homo sapiens) (UniProt P11166). Description: ST_JUDE_LEISH: Cytotoxicity at 2uM final concentration against transgenic Leishmania Mexicana promastigotes LmGLUT1 that are glucose transport deficient and complemented with the human glucose transporter GLUT1. Activity is measured by DNA content using SYBR green in vitro.
Solute carrier family 2, facilitated glucose transporter member 1 (Homo sapiens), sequence (P11166 whole entry): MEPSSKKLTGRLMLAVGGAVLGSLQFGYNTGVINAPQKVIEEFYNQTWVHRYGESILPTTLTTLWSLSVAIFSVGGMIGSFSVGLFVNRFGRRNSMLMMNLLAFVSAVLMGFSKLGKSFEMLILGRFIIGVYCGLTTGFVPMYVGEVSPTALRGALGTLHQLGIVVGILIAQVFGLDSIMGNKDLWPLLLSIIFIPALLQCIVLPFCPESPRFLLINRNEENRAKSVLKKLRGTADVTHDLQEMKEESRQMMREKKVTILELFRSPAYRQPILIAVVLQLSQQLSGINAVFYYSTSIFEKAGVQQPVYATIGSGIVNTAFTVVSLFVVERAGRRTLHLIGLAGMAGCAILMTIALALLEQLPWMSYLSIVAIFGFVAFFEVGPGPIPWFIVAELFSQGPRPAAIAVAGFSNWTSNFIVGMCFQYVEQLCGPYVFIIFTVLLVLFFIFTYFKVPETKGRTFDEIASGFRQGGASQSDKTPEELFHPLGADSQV

The target in assay [2] is Hexose transporter 1 (Plasmodium falciparum) (UniProt O97467). Briefly: ST_JUDE_LEISH: Cytotoxicity at 2uM final concentration against transgenic Leishmania Mexicana promastigotes LmPfHT that are glucose transport deficient and complemented with the Plasmodium falciparum hexose transporter. Activity is measured by DNA content using SYBR green in vitro.
The target in assay [3] is Glucose transporter (Leishmania mexicana) (UniProt O61059). Description: ST_JUDE_LEISH: Cytotoxicity at 2uM final concentration against transgenic Leishmania Mexicana promastigotes LmGT2 that are glucose transport deficient and complemented with the L. Mexicana glucose transporter 2. Activity is measured by DNA content using SYBR green in vitro.

The inhibition is the drop in the measured response relative to a control, in per cent. As for `CCOc1ccc2nc3cc(N)ccc3c(N)c2c1`, the results for the inhibition in assay [1], in assay [2] and in assay [3] were 1.58%, 3.26% and 1.19%, respectively.
The like results for `CN(CCN)Cc1cccc(-c2cccc(-c3nc4cc(C(F)(F)F)ccc4[nH]3)c2)c1` were, in that order, 2.68%, 2.47% and 3.72%.
For the compound `Cc1ccccc1C1CCN(C2CCC(NC(=O)/C=C/c3ccc(F)cc3)CC2)CC1` (stereo unspecified), the results for the inhibition in assay [1], in assay [2] and in assay [3] were -1.42%, -0.14% and 0.53%, respectively.
Take `COc1cc2nc(Nc3ccc(Oc4ccccc4)cc3)nc(Nc3ccc(Oc4ccccc4)cc3)c2cc1OC`: the inhibition was determined as 6.52% in assay [1], 3.92% in assay [2] and 6.04% in assay [3].
Regarding `CCCN1CCN(CC(O)CNC(=O)Nc2ccc(Br)cc2)CC1` (stereo unspecified), the inhibition in assay [1] came to 3.68%; in assay [2] it was 4.03%; in assay [3] it was 3.09%.
As for `O=C(Nc1cccc(-c2nn3ncccc3c2-c2ccnc(Nc3cccc(C(F)(F)F)c3)n2)c1)c1c(F)cccc1F`, the inhibition is 2.16% in assay [1], 3.08% in assay [2] and -0.92% in assay [3].
`CC1(C)NC(N)=NC(=N)N1OCc1cccc(Cl)c1Cl`: the inhibition worked out at 2.02% in assay [1], 3.75% in assay [2] and 2.46% in assay [3].
Regarding `Cc1cc(F)ccc1[C@H]1C[C@H](N2CCOCC2)CCN1C(=O)N(C)[C@@H](C)c1cc(C(F)(F)F)cc(C(F)(F)F)c1`, the inhibition was 0.71% in assay [1], 0.17% in assay [2] and -0.74% in assay [3].
Take `OCCN1CCN(Cc2ccc(-c3ccc(-c4nc5cc(C(F)(F)F)ccc5[nH]4)s3)cc2)CC1`: the inhibition in assay [1] amounted to 5.47%; in assay [2], 4.05%; in assay [3], 4.01%.
As for `O=C(O)c1cccc2c(-c3ccncc3)cccc12`, the inhibition in assay [1] is 0.79%; in assay [2], 1.26%; in assay [3] it was 1.31%.
In the case of `CC(Cc1ccc(C(=O)OC(c2ccccc2)c2ccccc2)cc1)NCC(O)c1ccccc1` (stereo unspecified), the inhibition in assay [1] is 0.9%; in assay [2], 0.98%; in assay [3], -0.61%.
Turning to `CCOC(=O)C1=C(C)NC(C)=C(C(=O)OCC)C1(C(=O)OCc1ccccc1)c1cccc(C(F)(F)F)c1`, the inhibition turned out to be 2.88% in assay [1], 3.39% in assay [2] and 4.11% in assay [3].
As for `Cc1nn(-c2ccnc3cc(Cl)ccc23)c(C)c1C(=O)NCc1cc(Cl)cc(Cl)c1`, the inhibition is 0.16% in assay [1], -0.98% in assay [2] and 1.27% in assay [3].
Regarding `CCOc1ccc(NC(=O)c2cn3nc(-c4ccc(OCC)cc4)cc3nc2C2CCNCC2)cc1`, the inhibition in assay [1] worked out at 1.5%; in assay [2], 2.58%; in assay [3] it was 3.37%.
For `CC(=O)Oc1c(C2CCN(CCCCNC(=O)c3ccc(NC(=O)c4ccc(Cl)cc4)cc3)CC2)ccc2c1CCCC2` the same measures were 4.86%, 6.32% and 3.9%.
On to `Cc1ccc(NC(=O)c2ccc(CN3CCCN(Cc4cccc(O)c4)CC3)cc2)cc1`, for which the inhibition in assay [1] was -1.8%; in assay [2], -0.37%; in assay [3], 1.37%.
For the compound `COc1cc(Cc2cnc(N)nc2N)cc(OCCCCCCC(=O)O)c1OC`, the inhibition is 0.12% in assay [1], -0.55% in assay [2] and -0.96% in assay [3].
Regarding `CC(C)(C)c1ccc(CN2CCC(CNC(=O)c3cc(-c4ccccc4)nc4ccccc34)CC2)cc1`, the inhibition was -2.07% in assay [1], 0.33% in assay [2] and -1.73% in assay [3].
Consider `CC(C)(C(=O)Nc1ccc(C2CCC(NCC3CC3)CC2)c(Cl)c1)c1ccc(C(F)(F)F)cc1` (stereo unspecified), for which the inhibition was 0.29% in assay [1], 0.31% in assay [2] and -0.91% in assay [3].
As to `COc1ccc(-c2cccc(NC(=O)c3cccc(F)c3)c2)cc1CN1CCCN(C)CC1`, the inhibition was 2.17% in assay [1], 1.16% in assay [2] and -0.49% in assay [3].
As to `Cc1cnc(C(=O)Nc2cccc(-c3csc(-c4nc5ccccc5[nH]4)c3)c2)cn1`, the inhibition in assay [1] was found to be 5.41%; in assay [2] it was 1.2%; in assay [3], 3.93%.
For `CC(C)CCNCC(O)Cn1c2ccc(Cl)cc2c2cc(Cl)ccc21` (stereo unspecified), the inhibition in assay [1] is 0.18%; in assay [2], 0.29%; in assay [3], 0.33%.
As to `Cc1ccc(NC(=O)NC2CCN(CCCCCNC(=O)/C=C/c3ccc(Cl)c(Cl)c3)CC2)cc1`, the inhibition in assay [1] was 0.42%; in assay [2], 1.16%; in assay [3] it was -5.98%.
`CC[C@H]1CN(C/C=C/c2ccc(OC)cc2)CC[C@H]1CCCc1ccnc2ccc(O)cc12`: the inhibition in assay [1] is 2.15%; in assay [2], 2%; in assay [3], 1.51%.
As to `CCOC(=O)c1ccc(NC(=O)N(Cc2ccc(-c3ccc(CN4CCNCC4)cc3)cc2)Cc2cccnc2)cc1`, the inhibition was found to be 2.01% in assay [1], 2.09% in assay [2] and 0.48% in assay [3].
The like results for `C=CCNC(=O)C(C)c1ccc2cc(OC)ccc2c1` (stereo unspecified) were, in that order, 0.71%, 0.77% and -0.06%.
`COC(=O)Cn1c2ccccc2c2c(N)c(C(=O)OC)c(C)nc21`: the inhibition in assay [1] is 0.93%; in assay [2], 0.97%; in assay [3], -0.45%.
On to `Nc1ncc(Cc2cc(Cl)c(N)c3ncccc23)c(N)n1`, for which the values for the inhibition in assay [1], in assay [2] and in assay [3] were 2.6%, 2.88% and 2.91%, respectively.
Take `O=[N+]([O-])c1cc(C(c2ccc(O)c([N+](=O)[O-])c2)C(Cl)(Cl)Cl)ccc1O`: the inhibition in assay [1] stood at 9.43%; in assay [2], 9.85%; in assay [3] it was 7.92%.
For `COC(=O)c1ccc2nc(-c3ccc(/C=C/C(=O)NCc4ccc(Cl)c(Cl)c4)cc3)[nH]c2c1` the same measures were 3.11%, 0.43% and 4.71%.
Turning to `CCn1c2ccccc2c2cc(C=NN=c3cc(C)[nH]c4ccccc34)ccc21`, the values for the inhibition in assay [1], in assay [2] and in assay [3] were 4.76%, 6% and 0.19%, respectively.
As for `COc1ccc2c(c1)CCN(CCN1CCC(CNC(=O)c3ccc(-c4ccc(C#N)cc4)cc3)CC1)C2`, the inhibition was -0.11% in assay [1], 1.19% in assay [2] and 2.22% in assay [3].
On to `CC1(C)N=C(N)N=C(N)N1c1ccc(Oc2ccccc2)cc1`, for which the inhibition in assay [1] was determined as 1.59%; in assay [2], 1.71%; in assay [3], 2.8%.
As to `N#Cc1cccc(C(=O)Nc2ccc(-c3cccc(CN4CCC(O)CC4)c3)cc2)c1`, the inhibition in assay [1] was 0.21%; in assay [2], 0.35%; in assay [3], -0.04%.
On to `N=C(N)c1cccc(-c2cc(-c3cccc(C(=N)N)c3)on2)c1`, for which the inhibition was 0.92% in assay [1], 2.23% in assay [2] and -0.32% in assay [3].
As to `O=C(Nc1cccnc1)c1cc(-c2cccnc2)nc2ccc(Cl)cc12`, the inhibition in assay [1] was determined as 6.95%; in assay [2] it was 2.76%; in assay [3] it was 1.98%.
`COc1ccc(S(=O)(=O)N2CCCC(C)C2)cc1N1CCN(C(=O)c2ccc([N+](=O)[O-])o2)CC1` (stereo unspecified): the inhibition in assay [1] was 1.83%; in assay [2], 0.28%; in assay [3], 0.09%.
